Measurements from the supplement of paper PMC10646978.
± gives the standard deviation.

Assays:
Conditions in all cases: modulator concentration 10 µM
[1] = tested on: RAW-Dual (murine macrophage reporter line); experiment: NF-kB reporter (SEAP) activity fold change vs agonist alone; higher = enhanced NF-kB activity
In short: (§1)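 In 384-well plates holding 50 000 RAW-Dual murine macrophage reporter cells per well, compound at 10 μM final was pre-incubated for 1 hour at 37 °C, after which a PRR agonist was added overnight. Supernatant SEAP read with QUANTI-Blue at 620 nm absorbance reported NF-κB, and Lucia luciferase read with QUANTI-Luc luminescence reported IRF. Fold change values come from dividing each reporter signal by the mean of agonist-only control wells on the same plate, averaged over replicate plates with propagated errors.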

[2] = tested on: RAW-Dual (murine macrophage reporter line); experiment: IRF reporter (Lucia luciferase) activity fold change vs agonist alone; higher = enhanced IRF activity
In short: as §1

[3] = tested on: RAW-Dual (murine macrophage reporter line); experiment: viability score (confluency relative to resting cells, overnight) (fraction); higher = more viable, active = viable (0.7 or more)
In short: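 In 384-well plates, RAW-Dual macrophages received compound at a final 10 μM overnight. Two confluency masks were then made with IncuCyte software from IncuCyte images of all imaged wells. The viability score is defined as confluency relative to resting cells. Passing the cutoff required both masks to lie above 70% of resting cells.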

[4] = agonist: CpG ODN 1826 0.5 ug/mL

| SMILES | NF-kB reporter [1, 4] | NF-kB reporter ([1]; agonist: LPS 0.1 ug/mL) | NF-kB reporter ([1]; agonist: MPLA […]) | IRF reporter ([2]; agonist: 3'3'-cGAMP 10 ug/mL) | IRF reporter ([2]; agonist: LPS 0.1 ug/mL) | IRF reporter ([2]; agonist: MPLA […]) | viability score [3] |
| --- | --- | --- | --- | --- | --- | --- | --- |
| COC(=O)N[C@H](C(=O)N1CCC[C@H]1c1ncc(-c2ccc(-c3ccc(-c4cnc([C@@H]5CCCN5C(=O)[C@@H](NC(=O)OC)C(C)C)[nH]4)cc3)cc2)[nH]1)C(C)C.Cl.Cl | 0.437 ± 0.029 | 0.513 ± 0.032 | 0.759 ± 0.045 | 1.27 ± 0.042 | 1.85 ± 0.48 | 1.99 ± 0.46 | 0.204 (inactive) |
| Cc1sc(NC(=O)c2cc(Cl)ccc2[N+](=O)[O-])nc1-c1ccccc1 | 1 ± 0.064 | 1.08 ± 0.089 | 0.951 ± 0.034 | 0.983 ± 0.046 | 1.08 ± 0.055 | 1.08 ± 0.12 | 1 (active) |
| COc1ccc(OC)c(S(=O)(=O)NCC2CC(=O)N(c3ccc(Cl)cc3)C2)c1 (stereo unspecified) | 0.857 ± 0.039 | 0.968 ± 0.12 | 0.911 ± 0.052 | 0.762 ± 0.035 | 1.27 ± 0.23 | 1.21 ± 0.35 | 1.01 (active) |
| CCNc1cc(C)nc(Nc2ccc(NC(=O)c3ccc(OC)c(OC)c3)cc2)n1 | 0.118 ± 0.0094 | 1.32 ± 0.11 | 1.74 ± 0.17 | 0.72 ± 0.023 | 1.19 ± 0.18 | 1.29 ± 0.27 | 0.977 (active) |
| Cc1cc(Cl)ccc1NC(=O)c1ccc(CN2CCN(c3ccccc3)CC2)cc1 | 0.684 ± 0.053 | 0.999 ± 0.07 | 0.978 ± 0.085 | 0.803 ± 0.037 | 1.07 ± 0.069 | 1.2 ± 0.11 | 1.02 (active) |
| Fc1ccc(CN2CCc3c([nH]c4ccccc34)C2)c(F)c1 | 0.636 ± 0.051 | 0.378 ± 0.05 | 0.62 ± 0.082 | 0.909 ± 0.029 | 1.32 ± 0.2 | 1.21 ± 0.16 | 0.212 (inactive) |
| O=C(C=Cc1cc([N+](=O)[O-])ccc1O)c1ccc(Cl)cc1 | 0.614 ± 0.052 | 0.81 ± 0.046 | 1.26 ± 0.21 | 0.496 ± 0.023 | 1.28 ± 0.074 | 1.25 ± 0.11 | 0.983 (active) |
| Nc1ncnc2c1ncn2C1CC(O)C(CO)O1 (stereo unspecified) | 0.992 ± 0.08 | 0.875 ± 0.065 | 1.12 ± 0.11 | 1.12 ± 0.039 | 1.29 ± 0.18 | 1.35 ± 0.26 | 1.05 (active) |
| CC(=O)Nc1cc2nc3ccccc3nc2cc1NC(C)=O | 0.964 ± 0.11 | 1.05 ± 0.11 | 0.955 ± 0.041 | 1.09 ± 0.28 | 1.05 ± 0.092 | 0.988 ± 0.3 | 1 (active) |
| N#CC1=C(NC(=S)NC(=O)c2ccccc2)c2ccccc2CC12CCCCC2 | 0.818 ± 0.096 | 0.577 ± 0.12 | 1.08 ± 0.085 | 1.76 ± 0.18 | 1.41 ± 0.098 | 1.73 ± 0.18 | 0.877 (active) |
| O=C(Nc1cc(C(F)(F)F)cc(C(F)(F)F)c1)c1cccc(Br)c1 | 1 ± 0.09 | 1.02 ± 0.079 | 0.911 ± 0.074 | 0.935 ± 0.028 | 1.55 ± 0.27 | 1.19 ± 0.26 | 1.01 (active) |
| COc1c(C)c2c(c(O)c1C/C=C(\C)CCC(=O)O)C(=O)OC2 | 0.602 ± 0.047 | 0.146 ± 0.007 | 0.352 ± 0.032 | 0.453 ± 0.03 | 1.13 ± 0.066 | 1.31 ± 0.11 | 0.587 (inactive) |
| Cc1[nH]c(=O)c(C#N)cc1-c1ccncc1 | 1.34 ± 0.19 | 1.26 ± 0.28 | 2.34 ± 1.3 | 0.895 ± 0.027 | 1.31 ± 0.15 | 1.34 ± 0.2 | 0.99 (active) |
